# Test results: publication PMC4336329 (PLoS ONE, 2015)
# The campaign covered roughly 310,000 compounds. About 14,000 (4.5%) showed an effect of 50% or more. The effect is printed as a negative number. This excerpt belongs to a sample that is enriched for strong results.
# Target: human ether-à-go-go-related gene (hERG) potassium channel (human, UniProt Q12809)
# Assay: primary screen, population patch clamp on CHO cells stably expressing hERG; higher = less effect of the substance
# 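Also: peak tail current of the secondary pulse compared with the same well before compound.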
# Chain of human ether-à-go-go-related gene (hERG) potassium channel (Q12809 whole entry, looked up): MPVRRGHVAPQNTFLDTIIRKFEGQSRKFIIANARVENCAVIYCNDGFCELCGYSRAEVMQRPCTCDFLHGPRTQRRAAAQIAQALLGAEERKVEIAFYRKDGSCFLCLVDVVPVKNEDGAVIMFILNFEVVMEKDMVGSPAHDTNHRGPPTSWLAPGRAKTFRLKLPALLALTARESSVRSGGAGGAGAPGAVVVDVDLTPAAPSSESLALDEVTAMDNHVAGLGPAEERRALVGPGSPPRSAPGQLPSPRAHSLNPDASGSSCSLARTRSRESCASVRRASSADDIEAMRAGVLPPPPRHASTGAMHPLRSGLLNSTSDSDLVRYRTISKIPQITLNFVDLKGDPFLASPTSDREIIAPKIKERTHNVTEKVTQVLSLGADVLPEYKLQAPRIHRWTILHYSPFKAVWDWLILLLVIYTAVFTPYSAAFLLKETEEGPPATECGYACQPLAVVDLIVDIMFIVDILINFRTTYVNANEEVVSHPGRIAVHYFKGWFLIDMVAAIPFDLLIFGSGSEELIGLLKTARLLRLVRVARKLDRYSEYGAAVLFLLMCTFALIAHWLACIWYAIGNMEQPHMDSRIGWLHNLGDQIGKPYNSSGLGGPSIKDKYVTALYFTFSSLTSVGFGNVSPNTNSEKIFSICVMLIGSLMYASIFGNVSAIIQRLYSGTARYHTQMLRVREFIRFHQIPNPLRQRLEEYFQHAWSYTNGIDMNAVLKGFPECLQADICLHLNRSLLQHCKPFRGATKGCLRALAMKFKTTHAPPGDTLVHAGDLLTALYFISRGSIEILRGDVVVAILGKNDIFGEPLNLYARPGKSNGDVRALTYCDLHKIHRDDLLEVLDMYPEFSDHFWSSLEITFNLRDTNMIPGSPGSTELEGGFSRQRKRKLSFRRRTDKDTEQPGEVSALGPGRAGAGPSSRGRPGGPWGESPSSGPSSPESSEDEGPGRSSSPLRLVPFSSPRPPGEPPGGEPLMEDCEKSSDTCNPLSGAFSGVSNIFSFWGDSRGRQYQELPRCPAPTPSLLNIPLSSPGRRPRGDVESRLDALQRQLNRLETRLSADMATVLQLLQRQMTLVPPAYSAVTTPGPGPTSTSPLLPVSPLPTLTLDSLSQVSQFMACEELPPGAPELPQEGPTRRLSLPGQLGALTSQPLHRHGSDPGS
row,SMILES,"hERG current change (%, negative = inhibition) at 10uM [%]"
1,CNC(=O)c1cc2cc(Br)ccc2s1,10.1
2,O=C(NCc1ccccc1)NS(=O)(=O)c1ccccc1Cl,-4.3
3,O=C(Cn1cccc1)N1CCN(C(c2ccccc2)c2ccccc2)CC1,-3.68
4,NC(=O)c1ccc(NC(=O)COC(=O)C(Cc2ccccc2)NC(=O)c2ccccc2)cc1 (stereo not drawn),-53
5,COC(=O)c1ccc(OC(=O)CCN2c3ccccc3Sc3ccccc32)cc1,8.91
6,O=C(Nc1cccc(-c2nc3ccccc3[nH]2)c1)c1ccco1,-16.9
7,Cc1ccc(S(=O)(=O)N2CCCCC2C(=O)N2CCN(C)CC2)cc1 (stereo not drawn),18.1
8,COc1ccccc1N1CCN(CCOc2c(OC)cccc2OC)CC1.Cl,-34.6
9,COCCC1CCCCN1C(=O)c1cccc(OC2CCN(C3CCCC3)CC2)c1 (stereo not drawn),17.6
10,COc1ccc(CNC(=O)C(C)n2ccc3cc(S(=O)(=O)N4CCCCCC4)ccc32)cc1 (stereo not drawn),1.82
11,CC(=O)Nc1ccc(NC2=CC(=O)c3ccccc3C2=O)cc1,11.6
12,Cc1ccc(C)c(CN2CCC(CNC(=O)Nc3ccc(F)c(Cl)c3)CC2)c1,-65
13,COc1ccc(C(=O)NCCCSC)cc1OC1CCN(C(C)C)CC1,-11.8
14,C[n+]1c(-c2ccccc2)cc(CCCCc2cc(-c3ccccc3)[n+](C)c(-c3ccccc3)c2)cc1-c1ccccc1.[O-][Cl+3]([O-])([O-])[O-],-30.6
15,COc1ccc(S(=O)(=O)Cc2ccc(C(=O)N3CCN(c4ccccc4)CC3)o2)cc1,-37.6
16,Cc1ccc2nc3c(cc(C(=O)NCc4ccco4)c(=N)n3Cc3ccco3)c(=O)n2c1,-77
17,O=C(N/N=C/c1ccc(O)c(O)c1O)/C(=C/c1ccc([N+](=O)[O-])cc1)NC(=O)c1ccccc1,12.4
18,COc1ccc(Br)cc1/C=N/NC(=O)CN1CCN(Cc2ccccc2)CC1,-33.1
19,O=C(NCCc1ccccc1)C1CCN(C(=O)c2ccc(F)cc2)CC1,-2.25
20,C=CCNC(=O)/C(=C\c1ccc2c(c1)OCO2)NC(=O)c1ccc(Br)cc1,-30
21,Nc1c(C(=O)NCCN2CCOCC2)c2nc3ccccc3nc2n1CCc1ccccc1F,-27.2

row,SMILES,"hERG current change (%, negative = inhibition) at 10uM [%]"
1,CCOC(=O)NC(Nc1sc2c(c1C(=O)OC)CCN(C)C2)(C(F)(F)F)C(F)(F)F,-13.2
2,O=C(COC(=O)CNC(=O)c1ccccc1F)Nc1ncc(Cl)cc1Cl,-3.8
3,Cn1c(CCC(=O)Nc2ccc(F)cc2)nc2cc(S(=O)(=O)N3CCOCC3)ccc21,-17.7
4,CCN(CC)S(=O)(=O)c1ccc(C(=O)OCC(=O)NCCN2C(=O)CSC2=O)cc1,-14.4
5,Br.Clc1ccc(C2=CSC3=NCCN23)cc1Cl,-48.2
6,O=C(c1cc2c(s1)CCC2)N1C(=O)c2ccccc2S1(=O)=O,12.9
7,CCc1ccccc1NC(=O)CN1CCN(C(=O)CN2C(=O)NC3(CCCC3)C2=O)CC1,7.54
8,O=C(O)C(=O)O.c1cncc(CNCCc2ccc3c(c2)OCO3)c1,8.84
9,COCC(=O)Nc1cc(C(=O)Nc2ccccc2C)ccc1Cl,-3.92
10,O=C(NCC(O)COc1ccc([N+](=O)[O-])cc1)c1ccccc1 (stereo not drawn),-40.4
11,CC1CCN(CCCNC(=O)CN2C(=O)CSc3ccc(S(=O)(=O)N4CCOCC4)cc32)CC1,6.31
12,COc1ccc(CCNC(=O)c2cc3ccccn3n2)c(OC)c1OC,-3.41
13,Cc1cc(N2CCN(c3ccccc3Cl)CC2)n2cc(-c3ccccc3)nc2n1,-53.9
14,Cc1ccc(-c2c(C(=O)NCc3ccc(F)cc3)oc(=O)c3ccccc23)cc1,-13
15,O=C(CCCc1nc(-c2ccccc2Cl)no1)NCc1cccnc1,-2.1
16,Cc1ccc(C(C)C)c(OCCN2CCc3ccccc3C2)c1.Cl,14.5
17,COc1cc(OC)cc(-c2nnc(SCc3c(F)cccc3Cl)o2)c1,0.324
18,CCOC(=O)/C(C#N)=C/c1cn(CCC(=O)O)nc1-c1ccc(F)cc1,4.24
19,CCOC(=O)C(O)(CCC(O)(C(=O)OCC)C(=O)OCC)C(=O)OCC,5.85
20,CCN(CC(=O)NCc1cccs1)C(=O)CCC(=O)c1ccc(C)cc1,-46.9
21,CC(C)c1nc2ccc(NC(=O)C34CC5CC(CC(C5)C3)C4)cc2[nH]1,4.9

row,SMILES,"hERG current change (%, negative = inhibition) at 10uM [%]"
1,O=C(OCc1nnc(-c2ccc([N+](=O)[O-])cc2)o1)C1CC(=O)N(CCc2ccccc2)C1 (stereo not drawn),-61.7
2,Cc1ccc(/C=C/C(=O)OCC(=O)Nc2ccc3[nH]c(=O)[nH]c3c2)o1,2.52
3,O=C(Nc1cccc(-c2nnn(CC(=O)N3CCc4ccccc4C3)n2)c1)C1CCC1,2.59
4,COc1ccc(CCNCc2ccc(SC)cc2)cc1,-73.2
5,Cc1cc(C(=O)C(=O)N(C)C)c(C)n1-c1ccc([N+](=O)[O-])cc1,-25.7
6,COCCNc1nnc(SCC(=O)Nc2cc(-c3ccccc3)nn2-c2ccccc2)s1,-50.9
7,CCN(CC(=O)NCc1cccs1)S(=O)(=O)c1cccc(Br)c1,11.9
8,COc1ccccc1NC(=O)CSc1nnc(-c2ccco2)n1N,-3.82
9,CCOC(=O)c1ccc2ncc(C(=O)OCC)c(NCCN(C)C)c2c1,-69.5
10,Cl.c1cncc(CNc2ncnc3sc4c(c23)CCC4)c1,-56.2
11,COc1ccc(S(=O)(=O)NCC2CCCN(CC(C)(C)C)C2)cc1 (stereo not drawn),14.9
12,O=C(COC(=O)CCS(=O)(=O)c1ccccc1)Nc1cc(S(=O)(=O)N2CCCCC2)ccc1Cl,-4.61
13,CCN(CCn1cccn1)Cc1cn[nH]c1-c1ccc(-c2ccccc2)cc1,9.21
14,O=C(CSc1ccc2nnc(-c3ccccc3)n2n1)NCc1ccco1,-72.2
15,CCOC(=O)N1CCN(C(=O)c2ccccc2CCc2ccccc2)CC1,-59.1
16,CN1CCN(C(=O)c2ccc3c(c2)N(Cc2cccc(Cl)c2)C(=O)c2ccccc2S3=O)CC1 (stereo not drawn),-19.5
17,CN(C)CCN(Cc1ccco1)C(=O)c1cc2c(Cl)nc3ccccc3c2s1,-70.1
18,O=C(c1ccc(N2CCN(C(=O)c3ccc(F)c(F)c3)CC2)cc1)c1cccc(F)c1,-16.7
19,Cc1ccc(N2C(=O)CC(C)CC2=O)cc1,21.2
20,Cc1cccc(C(=O)Nc2ccccc2NC(=O)c2cccc(C)c2)c1,8.24
21,COc1ccccc1NC(=O)CSc1nnc(COc2ccc(Cl)cc2)n1Cc1ccco1,-12.7

row,SMILES,"hERG current change (%, negative = inhibition) at 10uM [%]"
1,Cc1ccc(C)c(SCC(=O)N(C)CC(=O)Nc2ccc(N3CCOCC3)cc2)c1,-5.12
2,O=C(Nc1ccc(S(=O)(=O)N2CCOCC2)cc1)c1ccc([N+](=O)[O-])o1,-28.8
3,CCNCCC(=O)N1c2ccccc2Sc2ccc(NC(=O)OCC)cc21.Cl,-29.6
4,CC(C)N(CCNC(=O)COc1ccc2oc3c(c2c1)CCCC3)C(C)C,-73.3
5,COC(=O)c1sccc1NC(=O)Nc1ccccc1F,13.4
6,CSc1nnc(CNC(=O)c2ccccc2)n1-c1cccc(C)c1,-6.07
7,FC(F)(F)c1cccc(Cc2noc(CN3CCC(c4ccncc4)CC3)n2)c1,-66.2
8,Cc1nc2ccc(NC(=O)[C@@H](NC(=O)c3c(F)cccc3F)C(C)C)cc2s1,1.84
9,COC(=O)c1c(NC(=O)c2ccccc2)sc2c1CC(C)(C)NC2(C)C,-5
10,CCN(CC(=O)Nc1ccccc1C(=O)Nc1ccccc1)Cc1nc2ccccc2c(=O)[nH]1,-75.6
11,CSc1ccccc1C(=O)Nc1nc2ccccc2[nH]1,2.78
12,COc1ccc(C(=O)Nc2ccc(CN3CCCCC3)cc2)cc1,-40.3
13,O=C(CN1CCN(S(=O)(=O)c2ccc(Br)cc2)CC1)N/N=C/c1ccncc1,-70.6
14,COc1cc(OC)c2ccc(=O)oc2c1C(CCN1CCCC(C)C1)c1ccc2c(c1)OCO2 (stereo not drawn),-61
15,FC(F)(F)c1cccc(Cc2noc(CN3CCCC(CN4CCCC4)C3)n2)c1 (stereo not drawn),-45.5
16,COc1cc(C(=O)N(Cc2ccc(C)o2)C2CCS(=O)(=O)C2)cc(OC)c1OC (stereo not drawn),14.4
17,CCOC(=O)C1CCCc2c1[nH]c1c(C(=O)O)cccc21 (stereo not drawn),13.3
18,COCCNC(=O)CSc1nc2nn(-c3ccccc3)c(=O)c-2c2n1CCCCC2,23.2
19,Cc1ccc(Nc2nc(N)nc(CN3CCN(Cc4ccc5c(c4)OCO5)CC3)n2)cc1Cl,-81.2
20,O=C(COc1ccc(Cl)cc1)NCC(=O)N/N=C/c1cccs1,12
21,O=C(COC(=O)C1CC(=O)N(c2nc(-c3ccccc3)cs2)C1)c1ccccc1 (stereo not drawn),26.9
